This is part of a sample that, as a whole, favours compounds with a hit. Of some 79,000 tested, about 15% had one in any assay. Unmarked numbers belong to inactive results. Calls of active or inactive are those of the source. No stated cut-off is given here; in the data, active means growth inhibition above about 70%; inactive means the rest.
Assay: NCI Yeast Anticancer Drug Screen. Data for the mec2-1 strain (AID 157)
Settings: S. cerevisiae mec2-1 strain, at 50.0 µM (retest, dose inferred, filed as 5.0), active compounds read high
In short: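 Mutant yeast (mec2-1) grown with compound; growth inhibition relative to vehicle control reported.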

| Structure (SMILES) | growth inhibition |
| --- | --- |
| Clc1ccc(OCC(Cn2ccnc2)c2ccc(Cl)cc2)cc1 (stereo not drawn) | 80% (active) |
| CC(C)C(CC(C)(C)C)OC(=O)Nc1cccc2ccccc12 (stereo not drawn) | 98% (active) |
| CC(=O)OC[C@@]1(C)[C@@H]2CC[C@]3(C)[C@H](C(=O)C=C4[C@@H]5CC(C)(C)CC[C@]5(C(=O)O)CC[C@]43C)[C@@]2(C)CC[C@@H]1OC(C)=O | 88% (active) |
| CCOC(=O)C[n+]1c(C)sc2ccccc21 | 28% |
| O=[N+]([O-])c1ccc(/C=N/O)s1 | 100% (active) |
| C=C(C)COc1ccccc1C(OCC)OCC | 19% |
| CCCCCCCCCCCCCC1OC(=O)C(C)=C1C(=O)O (stereo not drawn) | 73% (active) |
| CC(C)C(Sc1nc(-c2ccccc2)c(-c2ccccc2)[nH]1)c1n[nH]c(=S)n1-c1ccccc1 (stereo not drawn) | 98% (active) |
| Cc1ccc(-c2c(C#N)c(S)n(NS(=O)(=O)c3ccccc3)c(=O)c2C#N)cc1 | 91% (active) |
| O=C(c1ccccc1)c1ccc2c(c1Cl)C(=O)c1ccccc1C2=O | -7% |
| COc1cccc(C2c3cc4c(cc3OC(O)C2C)OCO4)c1O (stereo not drawn) | 23% |
| CCC[N+]1=C(/C=C/c2ccc3cccnc3c2O)C(C)(C)c2ccccc21 | 98% (active) |
| O=C(/C=C/c1ccccc1Cl)c1ccc(F)cc1 | 20% |
| CCN(CC)C(=S)N=Nc1c(O)[nH]c2ccccc12 | 99% (active) |
| C[CH2][Sn]([CH2]C)([O]C(=O)c1ccccc1OC)[O][Sn]([CH2]C)([CH2]C)[O]C(=O)c1ccccc1OC | 87% (active) |
| CCCCCCCCCCCCCCCC[N+](C)(C)C(C)c1ccc(OC)cc1 (stereo not drawn) | 98% (active) |
| S=C(NCCc1ccccc1)N/N=C/c1ccc(Cl)cc1 | 54% |
| Cc1cc(Nc2ccc(O)c(CN3CCN(Cc4cc(Nc5cc(C)nc(N)n5)ccc4O)CC3)c2)nc(N)n1 | 96% (active) |
| CC1C[N+](C)(C)C(C)C(=O)C1(c1ccccc1)c1ccccc1 (stereo not drawn) | 2% |
| O=C1C(Cl)=C(Cl)C(=O)C2CC=CCC12 (stereo not drawn) | 99% (active) |

| Structure (SMILES) | growth inhibition |
| --- | --- |
| C/C(=N/O)c1ccc2c(c1)C(C)c1ccccc1-2 (stereo not drawn) | -54% |
| c1ccc(N/N=C2/CCCC3/C(=N\Nc4ccccc4)CCCC23)cc1 (stereo not drawn) | 99% (active) |
| CCCC(C)C/C(C)=C\C(C)(C)C1CC(=O)N(CC)C1=O (stereo not drawn) | 89% (active) |
| COC(C(=O)C1=C2Oc3c4c(cc(O)c3C(=O)C2C2=C(CCCC2)C1=O)OC(C)(C)C=C4)C(C)CCC=C(C)C (stereo not drawn) | 90% (active) |
| Cc1cc(Br)c(NC(=O)CBr)cc1C | 97% (active) |
| Cc1ccc(S(=O)(=O)OCCCCOS(=O)(=O)c2ccc(C)cc2)cc1 | -3% |
| Cc1ccc([N+](=O)[O-])c2c(NCCCN(C)C)c3ccccc3nc12 | 99% (active) |
| CCOC(=O)c1c(N2CCCC2)nsc1Nc1ccc(F)cc1 | 93% (active) |
| CC(=O)[C@H]1CC[C@H]2[C@@H]3CC[C@H]4C[C@@H](N5CCOCC5)CC[C@]4(C)[C@H]3CC[C@]12C | 76% (active) |
| CC(C)CCCC(C)C1CCC2C3CCC4=CC(O)CCC4(C)C3CCC12C (stereo not drawn) | 94% (active) |
| Nc1ccccc1SC(/C=C/NNC1=NC(c2ccccc2)C(c2ccccc2)=NN1)c1ccccc1 (stereo not drawn) | 7% |
| CCOC(=O)C1=C(c2ccccc2)OC(N)=C(C#N)C1c1ccc(C)cc1 (stereo not drawn) | 66% |
| COC1CC(OC(=O)c2ccccc2)C2OC(c3ccccc3)OCC2O1 (stereo not drawn) | 18% |
| O=C(/N=C1\N=Nc2nc(C(C(=O)c3cccs3)c3nc4n(c3O)/C(=N/C(=O)Nc3ccc(Cl)cc3)N=N4)c(O)n21)Nc1ccc(Cl)cc1 (stereo not drawn) | 23% |
| C=CCNC(=S)N/N=C(\CCC)c1ccccn1 | 96% (active) |
| O=C(c1cc2c(C(F)(F)F)onc2c2ccccc12)C(F)(F)F | 9% |
| O=C1C=CC(=O)C2C1Cc1ccccc1C2c1ccccc1 (stereo not drawn) | 98% (active) |
| CC1SC2(C(=O)Nc3ccc([N+](=O)[O-])cc32)N(c2ccc(Cl)cc2)C1=O (stereo not drawn) | 97% (active) |
| CC(=O)OCCn1c2nc(=O)[nH]c(=O)c-2nc2cc(C)c(C)cc21 | 18% |

Same assay, conditions: S. cerevisiae mec2-1 strain, at 50.0 µM, active compounds read high

| Structure (SMILES) | growth inhibition |
| --- | --- |
| Clc1ccc(OCC(Cn2ccnc2)c2ccc(Cl)cc2)cc1 (stereo not drawn) | 99.9% (active) |
| CC(C)C(CC(C)(C)C)OC(=O)Nc1cccc2ccccc12 (stereo not drawn) | 26.4% |
| CC(=O)OC[C@@]1(C)[C@@H]2CC[C@]3(C)[C@H](C(=O)C=C4[C@@H]5CC(C)(C)CC[C@]5(C(=O)O)CC[C@]43C)[C@@]2(C)CC[C@@H]1OC(C)=O | 94.2% (active) |
| CCOC(=O)C[n+]1c(C)sc2ccccc21 | 40.1% |
| O=[N+]([O-])c1ccc(/C=N/O)s1 | 99.7% (active) |
| C=C(C)COc1ccccc1C(OCC)OCC | 14.9% |
| CCCCCCCCCCCCCC1OC(=O)C(C)=C1C(=O)O (stereo not drawn) | 26.9% |
| CC(C)C(Sc1nc(-c2ccccc2)c(-c2ccccc2)[nH]1)c1n[nH]c(=S)n1-c1ccccc1 (stereo not drawn) | 97.1% (active) |
| Cc1ccc(-c2c(C#N)c(S)n(NS(=O)(=O)c3ccccc3)c(=O)c2C#N)cc1 | 80% (active) |
| O=C(c1ccccc1)c1ccc2c(c1Cl)C(=O)c1ccccc1C2=O | 43.8% |
| COc1cccc(C2c3cc4c(cc3OC(O)C2C)OCO4)c1O (stereo not drawn) | 11.5% |
| CCC[N+]1=C(/C=C/c2ccc3cccnc3c2O)C(C)(C)c2ccccc21 | 99% (active) |
| O=C(/C=C/c1ccccc1Cl)c1ccc(F)cc1 | 70.4% (active) |
| CCN(CC)C(=S)N=Nc1c(O)[nH]c2ccccc12 | 87.2% (active) |
| C[CH2][Sn]([CH2]C)([O]C(=O)c1ccccc1OC)[O][Sn]([CH2]C)([CH2]C)[O]C(=O)c1ccccc1OC | 41% |
| CCCCCCCCCCCCCCCC[N+](C)(C)C(C)c1ccc(OC)cc1 (stereo not drawn) | 90.2% (active) |
| S=C(NCCc1ccccc1)N/N=C/c1ccc(Cl)cc1 | 74.3% (active) |
| Cc1cc(Nc2ccc(O)c(CN3CCN(Cc4cc(Nc5cc(C)nc(N)n5)ccc4O)CC3)c2)nc(N)n1 | 96.9% (active) |
| CC1C[N+](C)(C)C(C)C(=O)C1(c1ccccc1)c1ccccc1 (stereo not drawn) | 10.9% |
| O=C1C(Cl)=C(Cl)C(=O)C2CC=CCC12 (stereo not drawn) | 99.4% (active) |

| Structure (SMILES) | growth inhibition |
| --- | --- |
| C/C(=N/O)c1ccc2c(c1)C(C)c1ccccc1-2 (stereo not drawn) | 45.9% |
| c1ccc(N/N=C2/CCCC3/C(=N\Nc4ccccc4)CCCC23)cc1 (stereo not drawn) | 65.5% |
| CCCC(C)C/C(C)=C\C(C)(C)C1CC(=O)N(CC)C1=O (stereo not drawn) | 80.7% (active) |
| COC(C(=O)C1=C2Oc3c4c(cc(O)c3C(=O)C2C2=C(CCCC2)C1=O)OC(C)(C)C=C4)C(C)CCC=C(C)C (stereo not drawn) | 79% (active) |
| Cc1cc(Br)c(NC(=O)CBr)cc1C | 73.3% (active) |
| Cc1ccc(S(=O)(=O)OCCCCOS(=O)(=O)c2ccc(C)cc2)cc1 | 26.1% |
| Cc1ccc([N+](=O)[O-])c2c(NCCCN(C)C)c3ccccc3nc12 | 95.8% (active) |
| CCOC(=O)c1c(N2CCCC2)nsc1Nc1ccc(F)cc1 | 87.2% (active) |
| CC(=O)[C@H]1CC[C@H]2[C@@H]3CC[C@H]4C[C@@H](N5CCOCC5)CC[C@]4(C)[C@H]3CC[C@]12C | 36.5% |
| CC(C)CCCC(C)C1CCC2C3CCC4=CC(O)CCC4(C)C3CCC12C (stereo not drawn) | 90.3% (active) |
| Nc1ccccc1SC(/C=C/NNC1=NC(c2ccccc2)C(c2ccccc2)=NN1)c1ccccc1 (stereo not drawn) | 93% (active) |
| CCOC(=O)C1=C(c2ccccc2)OC(N)=C(C#N)C1c1ccc(C)cc1 (stereo not drawn) | 89.5% (active) |
| COC1CC(OC(=O)c2ccccc2)C2OC(c3ccccc3)OCC2O1 (stereo not drawn) | 8.35% |
| O=C(/N=C1\N=Nc2nc(C(C(=O)c3cccs3)c3nc4n(c3O)/C(=N/C(=O)Nc3ccc(Cl)cc3)N=N4)c(O)n21)Nc1ccc(Cl)cc1 (stereo not drawn) | 63.4% |
| C=CCNC(=S)N/N=C(\CCC)c1ccccn1 | 99.6% (active) |
| O=C(c1cc2c(C(F)(F)F)onc2c2ccccc12)C(F)(F)F | 44.9% |
| O=C1C=CC(=O)C2C1Cc1ccccc1C2c1ccccc1 (stereo not drawn) | 99.3% (active) |
| CC1SC2(C(=O)Nc3ccc([N+](=O)[O-])cc32)N(c2ccc(Cl)cc2)C1=O (stereo not drawn) | 95.7% (active) |
| CC(=O)OCCn1c2nc(=O)[nH]c(=O)c-2nc2cc(C)c(C)cc21 | -3.35% |
